Consider 40 sequences from the supplement of paper PMC10338343.

± gives the standard deviation. Where only a bound is given, the exact number is not on record here.

The assay deals with EfPiwi piRISC loaded with L1MC piRNA (26 nt). In words: pre-steady-state target cleavage rate (min^-1); auxiliary factor: 500 nM Ephydatia muelleri Gtsf1; guide: L1MC piRNA 5'p-UAACUAAAUACUAUGCAAGCUGUAGG; MIWI and MILI are mouse PIWI proteins and EfPiwi is from a freshwater sponge; tags in brackets are library labels; higher = faster piRNA-guided slicing of the target. The protocol: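 Cleave-'n-Seq: a library of target RNAs (target site in constant flanks) at […] was incubated with 1 nM active freshwater sponge Ephydatia fluviatilis Piwi piRISC (synthetic 5'-monophosphorylated piRNA guide) with or without 500 nM EmGtsf1 at 33 °C for 1 min to 16 h. Uncleaved targets were sequenced and the pooled three trials fitted to a burst-and-steady-state model to give the pre-steady-state cleavage rate (min^-1). Sequence is the target site only. Fits with R² ≤ 0 are excluded.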
As to UCCUGGAUGUGCUUCCAAAGUAUUUAGUUA, the “pre-steady-state target cleavage rate” value worked out at 0.00463 ± 0.0046. For “UCCUGCUACAGCUUGCAUAGUAUUUAGUUU [g2:g25:cont:t1U]” the value was 0.158 ± 0.042; for UCCUGGAUGAGCAUGCAUAGUAUUUAGUUA, 0.0207 ± 0.0065.

For UCCUCCUACUCCUUGCAUAGUAUUUAGAAA, the “pre-steady-state target cleavage rate” value was determined as 0.00457 ± 0.0022. With UCCUCCUACACCUUGCAUACUAUUUAGUUA, the “pre-steady-state target cleavage rate” value came out at 0.00578 ± 0.0029. For UCCUGGUUCAGCUUCCAUAGUAUUUAGUUA the value was 0.00303 ± 0.0021; for UCCUGGAUGUGGUUGCAUAGUAUAUAGUUA, 0.00747 ± 0.0056. For UCCUGGAUGAGCUUGCAUAGAAUUUAGUAA the value was 0.00272 ± 0.0027. Take UCCUGGAUGUGGUUGCAUAGUAAUUAGUUA: the “pre-steady-state target cleavage rate” value came to 0.00754 ± 0.0039. The figure for UCCUGGUAGAGCUUGCUUAGUAUUUAGUUA is 0.00885 ± 0.0045; for UCCUGCUACAGCUUGCAUAGUAUAAUGAAA it is 0.00473 ± 0.0032; for UCCUGGAUCUGCUUGCUUAGUAUUUAGUUA it is 0.0931 ± 0.028.

For the sequence UCCUGGAACAGCUGUGCAUAGUAUUUAGUUA, the “pre-steady-state target cleavage rate” value is 0.00999 ± 0.0023.

Turning to UCCUGGUAACAGCUUGCAUAGUAUUUAGUUA, the “pre-steady-state target cleavage rate” value is 0.0495 ± 0.011. The figure for UCCUGGAUCAGCUUGCAUAGUAUAUAGAUA is 0.00301 ± 0.0023; for UCCUGGAACAGCUUGGAUAGUAUUUAGUAA it is 0.00371 ± 0.002; for UCCUCCUACAGCUAGCUUAGUAUUUAGUUA it is 0.00997 ± 0.0038. For UCCUGGAACAGCUUGCAUUGUAUUUUGUUA, the “pre-steady-state target cleavage rate” value worked out at 0.00509 ± 0.0026. For UCCUGGUACAGCUUGCUAUAGUAUUUAGUUA the value was 0.00339 ± 0.0031. The figure for UCCUGGAUGAGCUUGCAUAGUAGUUAGUUA is 0.00781 ± 0.0027; for UCCUGCUACAGCUUGCAUAAGUAUUUAGUUA it is 0.00273 ± 0.0019; for UCCUGCUACAGGUUGCAUAGUAUUUUCAAA it is 0.00243 ± 0.0019. For UCCUGCUACAGCUUGCAAUGUAUUUAGUUA the value was 0.00312 ± 0.0024. For UCCUGGAUGUCGAACGUUAGUAAAAAGUUA, the “pre-steady-state target cleavage rate” value was < 0.0001. The figure for UCCUGGAUCGGCUUGCAUAGUAUUUAGUUA is 0.0523 ± 0.0092. The figure for UCCUGCUACACCUUGCAUAGUAAUUAGUUA is 0.00647 ± 0.0028; for UCCUGGAUGUGCUUGCAUAGUAGUUAGUUA it is 0.0116 ± 0.0041; for UCCUGGUACUGCUUGCAUAGUAUUUACAAA it is 0.00278 ± 0.0027.

On to UCCUGGAUGUCGAUUGCAUAGUAUUUAGUUA, for which the “pre-steady-state target cleavage rate” value amounted to 0.00712 ± 0.0027. For UCCUGGUACUGCUUGCAUAGUAUUUAGUAA the value was 0.00428 ± 0.0018; for UCCUGGAUGUCGAACGUUAGAUUUAGUUA, < 0.0001. Regarding UCCUCCUACAGCUUGCAUAGUACUUUAGUUA, the “pre-steady-state target cleavage rate” value worked out at 0.0115 ± 0.0051. The figure for UCCUGGAAGUCCUUGCAUAGUAUUUAGUAA is 0.00346 ± 0.0028. For UCCUCCUGCAGCUUGCAUAGUAUUUAGUUA the value was 0.103 ± 0.024.

With UCCUCCUACAGGAUGCAUAGUAUUUUCAAA, the “pre-steady-state target cleavage rate” value is 0.00259 ± 0.0025. The figure for UCCUGGUACAGCUUGCAUAGUAAAUAGUUA is 0.00642 ± 0.0025; for UCCUCCUAGAGCUUGCAUAGUAUAUAGUUA it is 0.00597 ± 0.0022; for UCCUGGAUCAGCUUGCAUAGUAUUUAGCUUA it is 0.0068 ± 0.0026.

UCCUGGAUGAGGUUGCAUAGUAUUUAGUUA: the “pre-steady-state target cleavage rate” value stood at 0.00786 ± 0.0024. The figure for UCCUCCUACAGCUUGCAUAGAAUUAAGUUA is 0.00382 ± 0.0025.
